Pf Dd2 inh = Plasmodium falciparum Dd2 growth inhibition; P. falciparum Dd2 growth, SYBR Green, 72 h; Potency, µM (highest dose often 28.9 µM), hits mostly inhibitors; actives 4.3% (n = 120,000); AID 1347417; active = well fitted inhibition curve with a large enough effect; note: nearly all actives have a fitted effect of over 65% in size
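Readout: SYBR Green fluorescence, 485 nm excitation, 535 nm emission, after ~16 h lysis at 37C. Before that, Dd2-infected red cells (2.5% hematocrit) grew 72 h with compound, 29 uM top final concentration.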
Hits are given with their value; – = inactive; ! = not confirmed by another sample; [ ] = dose if it differs, or a comment. Only a selection was taken, and hits are over-represented in it overall.

SMILES | Pf Dd2 inh
CCOc1ccccc1Nc1sc(C(=O)c2ccccc2)c(N)c1C(=O)Nc1ccccc1 | –
COc1ccc(-c2ccccc2NC(=O)C2CCCN(CC=C(C)C)C2)cc1 (stereo unspecified) | 7.9µM
COc1ncccc1-c1csc(CN2CCCC(C)(NC(C)=O)C2)c1 (stereo unspecified) | –
N#Cc1ccc(C(=O)N2CCC3(CC2)CC(CO)N(C(=O)c2ccccc2)C3)cc1 (stereo unspecified) | –
COc1ccc(CCNc2ncnc3c2CN(c2ccccc2C)C(=O)CN3C)cc1 | –
O=C(Cn1c(=O)n(-c2cccc(Cl)c2)c(=O)c2sc3ccccc3c21)NC1CCCCC1 | –
Cc1noc([C@@H]2CN(C(=O)c3cc(C)oc3C)C[C@H]2CO)n1 | –
O=C(CSc1nnc(-c2ccc([N+](=O)[O-])cc2)o1)Nc1ccccc1 | –
Cc1ccccc1C(=O)N1CCC2(CC1)CCN(CCc1ccccc1)c1ccccc1O2 | –
COc1cccc(C(=O)N2CCC(C(=O)Nc3cccc(Cl)c3)CC2)c1 | –
CCOc1ccc(NC(=O)C2CCN(C(=O)N3CC(C)Oc4ccc(Cl)cc43)CC2)cc1 (stereo unspecified) | 13µM
Cc1ccc2c(c1)N(C(=O)N1CCC(C(=O)NCCc3ccc(Cl)cc3)CC1)CC(C)O2 (stereo unspecified) | 8.91µM
COC1CN(c2cccc(F)c2)C12CCN(C(=O)C1CCC1)CC2 (stereo unspecified) | –
O=C(NCCc1ccncc1)C1c2ccccc2C(=O)N(Cc2ccccc2)C12CCCC2 (stereo unspecified) | –
COc1ccccc1N1CCN(c2csc3ccccc3c2=O)CC1 | –
CCOc1ccccc1NC(=O)N1C[C@@H](F)C[C@H]1C(=O)N1CCc2ccccc2C1 | –
O=C(c1ccc2c(c1)N(Cc1ccccc1)C(=O)c1ccccc1S2(=O)=O)N1CCN(Cc2ccccc2)CC1 | 8.91µM
COc1ccc(-c2nc(C3CC3)nc3c2CCN(CC2CCCCC2)CC3)cc1 | –
CC(=O)Nc1cccc(NC(=O)CSc2ccc(-c3sc(-c4ccccc4)nc3C)nn2)c1 | 8.9µM
COCCN1C(=O)[C@@H]2C[C@@H](CN2C(=O)c2ccccc2)Oc2ccccc21 | –
O=C(CN1CCCc2nc(-c3ccccc3)ncc2C1=O)NC1CC1 | –
CC(O)c1cc2n(n1)CCN(C(=O)c1cc(=O)n(C)c(=O)n1C)C2 (stereo unspecified) | –
CC(C)C(=O)N1Cc2ccccc2CC2(CCN(CC3CCNCC3)C2)C1 (stereo unspecified) | –
CC(C)(C)OC(=O)N1CCC(c2c(C(=O)N3CCN(C4CCCCC4)CC3)cnn2-c2cccc(Cl)c2)CC1 | 10µM
c1ccc(-c2noc(-c3cncnc3N3CCN(c4ccccc4)CC3)n2)cc1 | –
SMILES | Pf Dd2 inh
Cc1ccc(NC(=O)[C@H]2CN(Cc3ccccc3)C[C@H]2C(=O)O)cc1 | –
CCOC(=O)C1CCN(C(=O)c2nn(-c3ccc(C)cc3)c(=O)c3c2c2ccccc2n3C)CC1 | –
CC1=C[C@@H](CNC(=O)CC2(CC(=O)O)CCCC2)[C@H](C(C)C)C[C@H]1Cc1nc2ccc(F)cc2[nH]1 | –
OCc1ccc(CN2C[C@H](O)C[C@H]2c2nc(-c3ccc(OC(F)(F)F)cc3)no2)o1 | –
COc1ccc(C(C)NC(=O)CN2C(=O)NC3(CCOCC3)C2=O)cc1 (stereo unspecified) | –
Cc1ccccc1C(=O)N1CCC(Cc2nc(-c3ccccc3)no2)CC1 | –
O=C(NCCCN1CCN(c2ccccc2F)CC1)c1cc2c(Cl)nc3ccccc3c2s1 | 2.82µM
Cc1ccc(CN(C)Cc2cccn2C)cc1 | –
O=C1CC(c2ccccc2)N(C(=O)C2CC2)CCCN(C(=O)c2ccc3ccccc3n2)CCN1 (stereo unspecified) | –
Cc1cc(C)c(NC(=O)Cn2ccn3nc4c(c3c2=O)CCCC4)c(C)c1 | –
Cn1ccnc1CN1C(=O)CO[C@H](c2ccc(NC(=O)CC(C)(C)C)cc2)[C@H]1CO | –
COc1ccc(-c2nc(C3CC3)nc3c2CCN(Cc2ccsc2)CC3)cc1 | 10µM
Clc1ccc(-c2cnc([C@@H]3COCCN3Cc3cnc[nH]3)[nH]2)cc1 | –
COc1ccc(S(=O)(=O)c2c(C(=O)c3ccc(C)c(C)c3)cnc3ccc(F)cc23)cc1 | –
CC[C@H]1CN(C(=O)c2ccnc(Cl)c2)CC[C@H]1CC(=O)NCc1cccc2ccccc12 | –
Cc1ccc(S(=O)(=O)N(CC(=O)NCCSc2ccc(Cl)cc2)c2cccc(Cl)c2)cc1 | –
Cc1cccc(CN2CCOCCNC(=O)[C@H]3CCCC[C@H]32)c1 | –
COc1ccc2c(c1)c(CN1CC[C@H](CO)[C@H](N(C)C)C1)cn2C(C)C | –
Cc1ccc(NC(=O)Cn2nc(-c3ccc(F)cc3)c3cnc4ccc(C)cc4c32)cc1 | –
Cc1ccc(CN2C(=O)[C@@H]3C[C@@H](O)CN3C3(CN(Cc4ccc(F)cc4)C3)C2=O)o1 | 14µM
Cc1ccc(CN2CCC3(CC2)CN[S+](=O)([O-])c2ccccc2N3)cc1 | 5.01µM
Cc1cccn2c(Nc3ccccc3)c(-c3ccc(N4CCOCC4)cc3)nc12 | –
COc1ccc(C(CC(=O)N2CCCC2)c2cn(Cc3ccccc3)c3ccccc23)cc1OC (stereo unspecified) | –
CCOc1ccc(-c2nnc(CCC(=O)NCCc3ccccc3)c(=O)[nH]2)cc1 | –
Cc1cc(F)ccc1NC(=O)CN1C(=O)NC2(CCC(C(C)(C)C)CC2)C1=O (stereo unspecified) | –
CC(C)CCN1CCC2(C1)C(=NC1CCCCC1)NC(=O)N2c1cccnc1 (stereo unspecified) | –
COc1ccc(N2C(=O)C3(CCCCC3)C2C(=O)NCCCN2CCCCC2)cc1 (stereo unspecified) | 11µM
Cc1ccc(Cl)cc1N1CCN(C(=O)c2ccc(CS(=O)(=O)c3ccccc3C)o2)CC1 | –
CCOC(=O)c1sc(NC(=O)c2cc3nc(-c4ccc(Br)cc4)cc(C(F)(F)F)n3n2)c(C(=O)OCC)c1C | –

Source: PubChem
